An excerpt weighted towards active compounds, which were near 3.5% of everything screened.
PG9 Ab binder = PG9 antibody binding by small molecule; TR-FRET gp120-PG9 antibody binding; inhibition, % at 6.7 µM; 0.43% of 360,000 active; AID 624416; in the data active means inhibition above about 8.5%
rCAG RNA binder = r(CAG) repeat RNA binding. inhibition, % at 3 µM. TO-PRO-1 dye displacement fluorescence. 1.3% of 370,000 active. AID 651821;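 active means inhibition above the plate cutoff, the mean of all test compounds on that plate plus 3 SD, cut at about 35% in these data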;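 further: 0% = DMSO alone and 100% = 100 µM mitoxantrone as full dye displacement; higher means more dye released from RNA so lower well fluorescence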
DNMT1 block = inhibitors of human DNMT1; DNMT1 molecular beacon, Hinp1I cleavage, fluorescence; P26358; inhibition (reported as % activation of signal), % at 10 µM; AID 588458; 0.83% of 360,000 active; in the data active means inhibition above about 50%
UHRF1 binding = human UHRF1 methylated DNA binding inhibitors; Q96T88; UHRF1 binding to methylated oligo, TR-FRET; inhibition, % at 4.4 µM; 0.75% of 370,000 active; in the data active means inhibition above about 21%;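 further: UHRF1 SRA domain binding a hemimethylated CpG hairpin DNA probe; 0% = median of test compound wells and 100% = reference inhibitor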
Target sequence (Q96T88 whole entry, looked up, the tested form may be a part): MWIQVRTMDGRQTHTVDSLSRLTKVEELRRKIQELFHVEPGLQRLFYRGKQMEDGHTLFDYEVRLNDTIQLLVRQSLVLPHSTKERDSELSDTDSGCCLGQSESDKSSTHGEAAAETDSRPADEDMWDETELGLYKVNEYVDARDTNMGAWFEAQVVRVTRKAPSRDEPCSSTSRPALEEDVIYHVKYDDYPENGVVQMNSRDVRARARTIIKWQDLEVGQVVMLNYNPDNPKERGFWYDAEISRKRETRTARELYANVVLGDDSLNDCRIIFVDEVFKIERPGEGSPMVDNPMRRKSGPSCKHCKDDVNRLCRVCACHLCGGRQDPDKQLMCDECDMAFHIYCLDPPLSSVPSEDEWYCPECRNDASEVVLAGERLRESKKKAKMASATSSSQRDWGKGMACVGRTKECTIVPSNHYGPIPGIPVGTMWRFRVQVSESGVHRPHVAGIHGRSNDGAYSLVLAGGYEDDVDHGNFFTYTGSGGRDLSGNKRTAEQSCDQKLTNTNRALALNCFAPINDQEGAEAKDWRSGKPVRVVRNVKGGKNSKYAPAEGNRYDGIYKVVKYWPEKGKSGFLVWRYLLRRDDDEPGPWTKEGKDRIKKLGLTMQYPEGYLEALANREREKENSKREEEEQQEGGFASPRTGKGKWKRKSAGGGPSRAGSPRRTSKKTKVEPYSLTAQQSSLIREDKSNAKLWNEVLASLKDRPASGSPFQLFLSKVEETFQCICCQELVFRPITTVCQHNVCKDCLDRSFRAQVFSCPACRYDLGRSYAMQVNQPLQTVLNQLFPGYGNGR
MBD2 inh = inhibitors of human MBD2 binding to methylated oligonucleotide; TR-FRET; inhibition, % at 4.4 µM; 0.31% of 370,000 active; in the data active means inhibition above about 13%
LEDGF integ inh = blocks HIV-1 LEDGF/p75-dependent DNA integration; 0.64% of 370,000 active; TR-FRET IN-LEDGF/p75 DNA integration, Eu/Cy5; inhibition, % at 3.7 µM;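 active means inhibition above the screen-wide mean plus 3 SD, cut at about 13% in these data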;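 further: signal is the Cy5 over europium emission ratio at 671 and 618 nm; 0% = plate median of compound wells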
An asterisk follows results filed as active.

How did OCCN(CC#CC(O)(c1ccccc1)c1cccc(F)c1)CCO (stereo not given) do in these assays?
PG9 Ab binder: -2; rCAG RNA binder: -8; DNMT1 block: 5; UHRF1 binding: 26*; MBD2 inh: 9; LEDGF integ inh: -5

What do the screens show for `Cc1noc(NS(=O)(=O)c2ccc(NC(=O)c3ccoc3C)cc2)c1C`?
PG9 Ab binder: -1; rCAG RNA binder: 16; DNMT1 block: 23; UHRF1 binding: 0; MBD2 inh: 2; LEDGF integ inh: 0

What do the screens show for `COc1ccc2nc(NC(=O)CNS(=O)(=O)c3cccs3)sc2c1`?
PG9 Ab binder: 0; rCAG RNA binder: 9; DNMT1 block: 2; UHRF1 binding: -3; MBD2 inh: 1; LEDGF integ inh: 0

How did COCOCCn1cc(CN2CCS(=O)(=O)N(Cc3ccc(-c4ccncc4)cc3)C(CC(C)C)C2=O)nn1 (stereo not given) do in these assays?
PG9 Ab binder: -1; rCAG RNA binder: -1; DNMT1 block: 0; UHRF1 binding: 24*; MBD2 inh: 5; LEDGF integ inh: 1

Results for Cc1ccc(NC(=O)C(=O)NCC2OCCc3ccccc32)cc1 (stereo not given) ?
PG9 Ab binder: 0; rCAG RNA binder: -2; DNMT1 block: 7; UHRF1 binding: 57*; MBD2 inh: 5; LEDGF integ inh: -3

Results for O=C(N/N=C/c1ccc([N+](=O)[O-])o1)c1ccccc1-n1cccc1 ?
PG9 Ab binder: -1; rCAG RNA binder: 3; DNMT1 block: -4; UHRF1 binding: -5; MBD2 inh: -1; LEDGF integ inh: 0

How did O=C1CCc2cc(S(=O)(=O)Nc3ccccc3)cc3c2N1CCC3 do in these assays?
PG9 Ab binder: 1; rCAG RNA binder: -3; DNMT1 block: 1; UHRF1 binding: 1; MBD2 inh: -2; LEDGF integ inh: -2

How did Cc1ccc(/C=C2/C(=N)N3N=C(CC(=O)N4CCCC4)SC3=NC2=O)cc1 do in these assays?
PG9 Ab binder: -2; rCAG RNA binder: 14; DNMT1 block: 4; UHRF1 binding: 0; MBD2 inh: 1; LEDGF integ inh: 1

How did COc1ccc(/C=C/C(=O)O)cc1Cl do in these assays?
PG9 Ab binder: -1; rCAG RNA binder: -2; DNMT1 block: 0; UHRF1 binding: 43*; MBD2 inh: 0; LEDGF integ inh: -4

Results for CCOC(=O)C1CCN(c2c(NCCCN(CC)c3ccccc3)c(=O)c2=O)CC1 ?
PG9 Ab binder: -1; rCAG RNA binder: -7; DNMT1 block: -3; UHRF1 binding: -2; MBD2 inh: 5; LEDGF integ inh: 1

What do the screens show for `CCn1nc(C)cc1C(=O)Sc1cccc(Cl)c1`?
PG9 Ab binder: -2; rCAG RNA binder: 42*; DNMT1 block: 7; UHRF1 binding: 5; MBD2 inh: 1; LEDGF integ inh: -3

Results for CCOc1cc(N2CCOCC2)c(OCC)cc1NC(=O)COC(=O)/C=C/c1ccc(OC(F)F)cc1 ?
PG9 Ab binder: -2; rCAG RNA binder: -2; DNMT1 block: -4; UHRF1 binding: -1; MBD2 inh: -3; LEDGF integ inh: -2

What do the screens show for `Cc1ccc(NC(=O)CN2C(=O)S/C(=C/c3ccc(-c4cccc(C(=O)O)c4)o3)C2=O)cc1`?
PG9 Ab binder: -2; rCAG RNA binder: 29; DNMT1 block: 56*; UHRF1 binding: 23*; MBD2 inh: 8; LEDGF integ inh: 5

How did CC1CCN(S(=O)(=O)c2ccc3c(c2)c(=O)c(C(=O)N2CCCCC2)cn3C)CC1 do in these assays?
PG9 Ab binder: 2; rCAG RNA binder: -4; DNMT1 block: 0; UHRF1 binding: 73*; MBD2 inh: -2; LEDGF integ inh: -3

Results for Cc1ccc(Cc2c(-c3ccc(C#N)cc3)nc3ccc(Br)cn23)cc1 ?
PG9 Ab binder: 6; rCAG RNA binder: 15; DNMT1 block: 1; UHRF1 binding: 22*; MBD2 inh: 11; LEDGF integ inh: 1

How did CCCCCCCCN1CCS(=O)(=O)N(Cc2ccc(OC)cc2)C(C(=O)OC)C1 (stereo not given) do in these assays?
rCAG RNA binder: 2; UHRF1 binding: -1; MBD2 inh: -3; LEDGF integ inh: -1

Results for O=C(O)CCCN1C(=O)/C(=C\c2ccc(-c3nc4ccccc4s3)o2)SC1=S ?
PG9 Ab binder: 1; rCAG RNA binder: 27; DNMT1 block: 85*; UHRF1 binding: 8; MBD2 inh: -3; LEDGF integ inh: 0

What do the screens show for `O=[N+]([O-])c1ccc2c(c1)ncn2CCc1ccccc1`?
PG9 Ab binder: -1; rCAG RNA binder: -1; DNMT1 block: -2; UHRF1 binding: 26*; MBD2 inh: 0; LEDGF integ inh: -2

Bioassay records (PubChem)
